Where a name gives a salt, the structure may show the parent alone. Unmarked numbers belong to inactive results.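 Rule for the calls: for the amine columns active = adjusted P below 0.05 in both replicates with a change the same way and a mean fold change under 0.8 or over 1.25; inactive = the rest.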
Test system: Clostridium sporogenes DSM 1664
Assay: fold change of Tryptamine concentration vs plate DMSO controls (fold change (ratio)); higher = more amine produced, active = hit call of the paper (significant change in both replicates, either direction)
Conditions: incubation time: 27 h, anaerobic, 37 °C
How it was run: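 Anaerobic mGAM cultures of four gut bacterial strains were grown at 37 °C for 27 h in 80 µL wells, starting at OD 0.1 before 1:1 dilution. Compounds were at 20 µM final (sweeteners 50 µM). Whole cultures were extracted with cold acetonitrile/methanol containing 0.1% formic acid and centrifuged. Amines were quantified by LC–triple-quadrupole MS (dynamic MRM) against external calibration curves and drift-corrected within batch. Each value is the fold change versus plate DMSO controls, averaged over 2 biological replicates.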

Row | Compound | fold change of Tryptamine concentration
1 | CN1CCCN=C1/C=C/c1cccc(O)c1 [Oxantel pamoate] (20 µM) | 1.05
2 | COC(=O)[C@H](c1ccccc1Cl)N1CCc2sccc2C1 [Clopidogrel] (20 µM) | 0.986
3 | CCCCCCCCCCCCCCCCCCCCCC(=O)Nc1ccn([C@@H]2O[C@H](CO)[C@@H](O)[C@@H]2O)c(=O)n1 [Enocitabine] (20 µM) | 0.984
4 | CN(C)CCCN1c2ccccc2[S+]([O-])c2ccc(Cl)cc21 (stereo unspecified) [Chlorpromazine Sulfoxide] (20 µM) | 1.06
5 | CCN(CC)CCOC(=O)C1(c2ccc([N+](=O)[O-])cc2)CCCC1 [Nitrocaramiphen hydrochloride] (20 µM) | 0.949
6 | COc1ccc(CC2c3cc(OC)c(OC)cc3CC[N+]2(C)CCC(=O)OCCCCCOC(=O)CC[N+]2(C)CCc3cc(OC)c(OC)cc3C2Cc2ccc(OC)c(OC)c2)cc1OC (stereo unspecified) [Atracurium besylate] (20 µM) | 1.15
7 | O=C(O)C[C@H](O)C[C@H](O)/C=C/c1c(C2CC2)nc2ccccc2c1-c1ccc(F)cc1 [Pitavastatin calcium] (20 µM) | 0.992
8 | CC(Cc1cccc(C(F)(F)F)c1)NCCOC(=O)c1ccccc1 (stereo unspecified) [Benfluorex] (20 µM) | 0.988
9 | S=c1[nH]cnc2nc[nH]c12 [Mercaptopurine] (20 µM) | 1.01
10 | CC(C(=O)O)c1ccc(N2Cc3ccccc3C2=O)cc1 (stereo unspecified) [Indoprofen] (20 µM) | 1.03
11 | C[C@@H](O[C@H]1OCCN(Cc2n[nH]c(=O)[nH]2)[C@H]1c1ccc(F)cc1)c1cc(C(F)(F)F)cc(C(F)(F)F)c1 [Aprepitant] (20 µM) | 0.945
12 | Cc1nnc(NS(=O)(=O)c2ccc(N)cc2)s1 [Sulfamethizole] (20 µM) | 0.928
13 | O=C(Cn1c(=O)sc2ccc(Cl)cc21)N1CCN(CCO)CC1 [Tiaramide Hydrochloride] (20 µM) | 1.08
14 | Clc1ccc(COC(Cn2ccnc2)c2ccc(Cl)cc2Cl)c(Cl)c1 (stereo unspecified) [Miconazole] (20 µM) | 0.725 (active)
15 | Cc1cn[nH]c1 [Fomepizole] (20 µM) | 1.03
16 | CC[C@H]1OC(=O)[C@H](C)[C@@H](O[C@H]2C[C@@](C)(OC)[C@@H](O)[C@H](C)O2)[C@H](C)[C@@H](O[C@@H]2O[C@H](C)C[C@H](N(C)C)[C@H]2O)[C@](C)(OC)C[C@@H](C)C(=O)[C@H](C)[C@@H](O)[C@]1(C)O [Clarithromycin] (20 µM) | 0.0515 (active)
17 | CCCC(=O)OCOC(=O)C1=C(C)NC(C)=C(C(=O)OC)C1c1cccc(Cl)c1Cl (stereo unspecified) [Clevidipine] (20 µM) | 0.829
18 | CC[N+](CC)(CC(=O)Nc1c(C)cccc1C)Cc1ccccc1 [Denatonium benzoate] (20 µM) | 0.999
19 | COc1cc(/C=C/C(=O)N2CCN(CC(=O)N3CCCC3)CC2)cc(OC)c1OC [Cinepazide maleate] (20 µM) | 1.07
20 | COC(=O)C1=C(C)NC(C)=C(C(=O)O[C@H]2CCN(Cc3ccccc3)C2)[C@H]1c1cccc([N+](=O)[O-])c1 [Barnidipine Hydrochloride] (20 µM) | 0.969
21 | COCCCOc1ccnc(C[S+]([O-])c2nc3ccccc3[nH]2)c1C (stereo unspecified) [Rabeprazole sodium salt] (20 µM) | 1.09
22 | CN(C)[C@@H]1C(=O)C(C(N)=O)=C(O)[C@@]2(O)C(=O)C3=C(O)c4c(O)ccc(Cl)c4[C@@H](O)[C@H]3C[C@@H]12 [Demeclocycline hydrochloride] (20 µM) | 0.0455 (active)
23 | O=C1[C@H]2CCCC[C@H]2C(=O)N1CCCCN1CCN(c2nsc3ccccc23)CC1 [Perospirone hydrochloride] (20 µM) | 1.02
24 | CC1=C(/C=C/C(C)=C/C=C/C(C)=C/C(=O)O)C(C)(C)CCC1 [Retinoic acid] (20 µM) | 1.03
25 | C[N+]1(C)CCC(OC(=O)C(O)(c2ccccc2)C2CCCC2)C1 (stereo unspecified) [Glycopyrrolate bromide] (20 µM) | 1.01
26 | COc1ccc2cc([C@H](C)C(=O)O)ccc2c1 [(S)-Naproxen] (20 µM) | 0.983

Source: the supplement of paper PMC12494721
